From the OligoGym collection

These sequences were tested against PML (assay: pooled miR-30 sensor sort-seq; sequence = guide strand). Conditions: shRNA.
Further: reference of the scale not given here.

**Q.** Which sensor-assay potency score (higher = more potent) does the source give for AAGTCTGAGAGTCACCTGCTGT here?
**A.** -0.995

**Q.** How did the sensor-assay potency score (higher = more potent) turn out when TTGTATTGGAGACATCCAGGTC was run?
**A.** -0.853

**Q.** Which sensor-assay potency score (higher = more potent) does the source give for TCCATCTTGATGACCTTCCTGG here?
**A.** -0.889

**Q.** TTCTTGAGTTTGAAGCTGCTGG was tested. Which sensor-assay potency score (higher = more potent) did it give?
**A.** -0.233

**Q.** How did the sensor-assay potency score (higher = more potent) turn out when TTTCTCGCCAGGTAGGTCTGGG was run?
**A.** 0.0297

**Q.** How did the sensor-assay potency score (higher = more potent) turn out when TACAGCTGCATCTTTCCCCTGG was run?
**A.** 0.227

**Q.** TATCTTTCTACATGGATGGAGT was tested. Which sensor-assay potency score (higher = more potent) did it give?
**A.** -0.448

**Q.** TTCATTGTCAATCTTGAGGTCA was tested. Which sensor-assay potency score (higher = more potent) did it give?
**A.** 0.253

**Q.** How did the sensor-assay potency score (higher = more potent) turn out when TTCGGCATCTGAGTCTTCCGAG was run?
**A.** 0.322

**Q.** TCGTGCTTGAGGAACCACTGGT was tested. Which sensor-assay potency score (higher = more potent) did it give?
**A.** 0.0745

**Q.** For TTGTATTGGAGACATCCTCTCC, which sensor-assay potency score (higher = more potent) is on record?
**A.** -0.965

The sequences below were run against PNPLA3 in the same assay as above. Conditions: shRNA.

**Q.** Which sensor-assay potency score (higher = more potent) does the source give for TTTGCAGAGACCCTGTCGGAGG here?
**A.** -0.649

**Q.** TAGCAAGTTGCAAATCTTGCTC was tested. Which sensor-assay potency score (higher = more potent) did it give?
**A.** -0.46

**Q.** How did the sensor-assay potency score (higher = more potent) turn out when TATCGCACGCCTCTGAAGGAAG was run?
**A.** -1.42

**Q.** How did the sensor-assay potency score (higher = more potent) turn out when TAGAAGGGGATGAAGCAGGAAC was run?
**A.** -0.79

**Q.** Which sensor-assay potency score (higher = more potent) does the source give for TAGCAGCTCATCTCCCTCCAGC here?
**A.** -1.05

**Q.** TAAGACATTATCCTAATGGGTA was tested. Which sensor-assay potency score (higher = more potent) did it give?
**A.** -0.331

**Q.** For TTACATAAGACATTATCCTAAT, which sensor-assay potency score (higher = more potent) is on record?
**A.** -0.725

**Q.** For TCTGCTTTGGTCTCTGCTGGAC, which sensor-assay potency score (higher = more potent) is on record?
**A.** -0.599

**Q.** Which sensor-assay potency score (higher = more potent) does the source give for TCTTGCTCATGTATCCACCTTT here?
**A.** -0.0736

**Q.** TTCGTGGACTTGACTTTAGGGC was tested. Which sensor-assay potency score (higher = more potent) did it give?
**A.** -0.495

**Q.** With TTGCTTAAGTTGAAGGATGGAT as the sequence, how does the sensor-assay potency score (higher = more potent) read?
**A.** -0.584

**Q.** ATTACATAAGACATTATCCTAA was tested. Which sensor-assay potency score (higher = more potent) did it give?
**A.** -0.605

What follows are sequences tested against POLG in the same assay as above. Conditions: shRNA.

**Q.** With TTCCTCATCATAGTCGGGGTGC as the sequence, how does the sensor-assay potency score (higher = more potent) read?
**A.** 0.36

**Q.** For TTAAACTGCATTAGTAAGCGCT, which sensor-assay potency score (higher = more potent) is on record?
**A.** -0.404

**Q.** TATGGCACTATTGTCAGTGAGC was tested. Which sensor-assay potency score (higher = more potent) did it give?
**A.** -0.848

**Q.** For TTGAACATTTCTGACTCTGTGC, which sensor-assay potency score (higher = more potent) is on record?
**A.** 0.0886

**Q.** With TTATTGAACATTTCTGACTCTG as the sequence, how does the sensor-assay potency score (higher = more potent) read?
**A.** 0.362

**Q.** How did the sensor-assay potency score (higher = more potent) turn out when TTGTCCTGTAGTCCACACCGAT was run?
**A.** -1.34

**Q.** With TATTGAACATTTCTGACTCTGT as the sequence, how does the sensor-assay potency score (higher = more potent) read?
**A.** 0.187

**Q.** How did the sensor-assay potency score (higher = more potent) turn out when TTTAGGTGTGACCCGCATCTGC was run?
**A.** -1.03

**Q.** How did the sensor-assay potency score (higher = more potent) turn out when TAATCCAGTTCTTCTACCGTTT was run?
**A.** -0.468

**Q.** With TTGGCTGCTATCCACAGACTGC as the sequence, how does the sensor-assay potency score (higher = more potent) read?
**A.** -1.02

**Q.** ATTACAGCTATTACCATCCTTG was tested. Which sensor-assay potency score (higher = more potent) did it give?
**A.** -0.0536

**Q.** With TTGTAGGCAAACATGCACCTGG as the sequence, how does the sensor-assay potency score (higher = more potent) read?
**A.** 0.0528

The sequences below were run against POLH in the same assay as above. Conditions: shRNA.

**Q.** How did the sensor-assay potency score (higher = more potent) turn out when TTGTACTGTACAACTGCACAAG was run?
**A.** -0.852

**Q.** For TAACTTTCTGCCTTTCTGCAGC, which sensor-assay potency score (higher = more potent) is on record?
**A.** -0.259

**Q.** TATCAATCTGAAGAGAATCGAG was tested. Which sensor-assay potency score (higher = more potent) did it give?
**A.** -0.521

**Q.** With ATAACTTCTTAGCATCATCTGC as the sequence, how does the sensor-assay potency score (higher = more potent) read?
**A.** -0.998

**Q.** With TAGCTTTTGTAGTCTCTCTTGT as the sequence, how does the sensor-assay potency score (higher = more potent) read?
**A.** -0.253
